# In PubChem BioAssay (NCATS):
# Inconclusive results are not listed. Entries that show only a call come without a potency. Activity calls are given as the source filed them. Calls come from the whole dose curve; as a rule, active = well fitted curve in the direction sought with a large enough effect; inconclusive = small, poorly fitted or top-dose-only effect, or another doubt; inactive = no such curve, though single readings can be large; an effect the other way counts as inactive or inconclusive.
# Experiments:
# [1] = biological target: Catechol O-methyltransferase (Homo sapiens) (UniProt P21964); experiment: Confirmatory Screen for Target Class Profiling of Small Molecule Inhibitors of Methyltransferases (AID 1745852); conditions: MTase-Glo luminescence, SAH detection, recombinant enzyme; measured here: COMT max response; stronger effect = lower value
# [2] = biological target: Nicotinamide N-methyltransferase (Homo sapiens) (UniProt P40261); experiment: as above; conditions: MTase-Glo luminescence, SAH detection, recombinant enzyme; measured here: NNMT max response; stronger effect = lower value
# [3] = biological target: Phenylethanolamine N-methyltransferase (Homo sapiens) (UniProt P11086); experiment: as above; conditions: MTase-Glo luminescence, SAH detection, recombinant enzyme; measured here: PNMT max response; stronger effect = lower value
# [4] = biological target: Cytochrome P450 3A4 (Homo sapiens) (UniProt P08684); experiment: qHTS Assay for Activators of Cytochrome P450 3A4 (AID 885); conditions: recombinant CYP3A4, Luciferin-PPXE luminescence, 60 min; series mostly up to 57.1 µM; note: nearly all actives have a fitted effect of over 65% in size
# Summary of the method: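 CYP3A4 activity: Luciferin-PPXE O-dealkylation, 25uM substrate, 200mM KPO4, RT throughout. Read-out is luciferase luminescence; higher values reflect activation.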
# [5] = biological target: Cytochrome P450 2D6 (Homo sapiens) (UniProt P10635); experiment: qHTS Assay for Inhibitors and Substrates of Cytochrome P450 2D6 (AID 891); conditions: recombinant CYP2D6, luciferin-ME EGE luminescence; series mostly up to 57.1 µM;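 note: luciferin methyl ether substrate demethylated by CYP2D6 with NADPH regeneration; nearly all actives have a fitted effect of over 60% in size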
# Summary of the method: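 Luminescent read-out of luciferin formed by 5 nM human CYP2D6 demethylating 30 uM Luciferin-ME EGE (Km level) over 60 min at room temperature after NADPH regeneration addition. Data normalized to full inhibition by 1.43 uM quinidine.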
# [6] = biological target: Pyruvate kinase PKM (Homo sapiens) (UniProt P14618); experiment: qHTS Assay for Inhibitors of Human Muscle Pyruvate Kinase (AID 958); conditions: purified human PKM enzyme activity
# Summary of the method: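 Purified human PKM2 (0.1 nM) with 0.5 mM PEP (Km) and 0.1 mM ADP in 50 mM imidazole pH 7.2, KCl, MgCl2, 1 h at room temperature; ATP formed read by coupled luciferase luminescence. Normalized to no-enzyme/110 uM thiadiazolimine inhibition; 0.3 nM enzyme column for activation.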
# [7] = Confirmation and Secondary Assay for Modulators of Hemoglobin Beta Chain Splicing at IVS2 654 locus (AID 910); conditions: HeLa EGFP-654 splicing reporter, GFP fluorescence, 48 h; series mostly up to 38.3 µM;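 note: HeLa cells stably carrying EGFP split by mutant beta-globin IVS2-654 intron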
# Summary of the method: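 HeLa cells stably expressing EGFP interrupted by β-globin IVS2-654 intron, seeded overnight in Opti-MEM/2% FCS, then treated 2 days at 37 °C. Restored splicing read as total peak GFP intensity per well by laser scanning cytometry (488 nm excitation, 500–520 nm emission); 500 nM antisense PNA as control.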
# [8] = Confirmation and Secondary Assay for Modulators of Hemoglobin Beta Chain Splicing at IVS2 705 locus (AID 930); conditions: HeLa EGFP-705 splicing reporter, GFP fluorescence, 48 h; series mostly up to 38.3 µM;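 note: HeLa cells stably expressing the EGFP-705 splicing reporter; GFP fluorescence per well restored by corrected splicing of the IVS2-705 intron in EGFP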
# Summary of the method: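 First, HeLa EGFP-705 cells are seeded at 500/well in Optimem with 2% FCS and left overnight. Next, compound or DMSO is added for 2 days. Finally wells are laser-scanned and total peak GFP intensity scored.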
# [9] = biological target: Cytochrome P450 2C19 (Homo sapiens) (UniProt P33261); experiment: qHTS Assay for Inhibitors and Substrates of Cytochrome P450 2C19 (AID 899); conditions: recombinant CYP2C19, luciferin-H EGE luminescence; series mostly up to 57.1 µM; note: nearly all actives have a fitted effect of over 60% in size
# Summary of the method: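 5 nM human CYP2C19 with 10uM Luciferin-H EGE (at KM) in 50mM KPO4, compound preincubated 10 min at 37C, then NADPH regeneration for 60 min at 37C. Luciferin read by luminescence after detection reagent; normalized to 57uM ketoconazole as full inhibition.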
# Sequence of Cytochrome P450 3A4 (Homo sapiens) (P08684 whole entry, looked up): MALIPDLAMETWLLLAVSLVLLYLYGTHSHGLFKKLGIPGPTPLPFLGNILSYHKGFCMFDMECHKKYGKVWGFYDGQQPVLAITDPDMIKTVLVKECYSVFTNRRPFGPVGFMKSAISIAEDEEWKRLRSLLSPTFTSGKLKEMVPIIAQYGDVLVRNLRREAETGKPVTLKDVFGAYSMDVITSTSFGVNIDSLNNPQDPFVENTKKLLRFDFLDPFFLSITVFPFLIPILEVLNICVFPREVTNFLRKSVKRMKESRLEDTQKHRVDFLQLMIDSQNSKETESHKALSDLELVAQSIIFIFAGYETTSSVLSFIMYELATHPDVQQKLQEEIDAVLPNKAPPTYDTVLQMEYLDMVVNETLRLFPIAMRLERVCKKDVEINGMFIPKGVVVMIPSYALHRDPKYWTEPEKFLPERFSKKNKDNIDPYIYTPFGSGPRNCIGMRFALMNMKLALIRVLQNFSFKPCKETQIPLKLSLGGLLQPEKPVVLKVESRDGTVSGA
# Sequence of Catechol O-methyltransferase (Homo sapiens) (P21964 whole entry, looked up): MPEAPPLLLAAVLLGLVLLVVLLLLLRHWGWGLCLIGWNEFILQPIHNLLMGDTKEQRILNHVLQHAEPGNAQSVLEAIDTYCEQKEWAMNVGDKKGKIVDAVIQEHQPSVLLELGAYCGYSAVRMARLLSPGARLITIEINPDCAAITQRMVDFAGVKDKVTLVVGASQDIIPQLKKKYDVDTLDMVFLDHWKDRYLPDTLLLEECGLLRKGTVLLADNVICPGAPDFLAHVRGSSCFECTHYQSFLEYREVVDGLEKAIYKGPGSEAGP
# Sequence of Nicotinamide N-methyltransferase (Homo sapiens) (P40261 whole entry, looked up): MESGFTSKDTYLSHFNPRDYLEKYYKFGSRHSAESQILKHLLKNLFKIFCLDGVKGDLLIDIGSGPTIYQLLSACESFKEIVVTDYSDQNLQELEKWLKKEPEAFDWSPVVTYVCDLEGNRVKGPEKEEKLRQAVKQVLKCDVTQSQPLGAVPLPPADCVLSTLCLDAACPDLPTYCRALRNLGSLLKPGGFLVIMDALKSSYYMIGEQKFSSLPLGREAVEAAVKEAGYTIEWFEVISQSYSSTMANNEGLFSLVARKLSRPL
# Sequence of Phenylethanolamine N-methyltransferase (Homo sapiens) (P11086 whole entry, looked up): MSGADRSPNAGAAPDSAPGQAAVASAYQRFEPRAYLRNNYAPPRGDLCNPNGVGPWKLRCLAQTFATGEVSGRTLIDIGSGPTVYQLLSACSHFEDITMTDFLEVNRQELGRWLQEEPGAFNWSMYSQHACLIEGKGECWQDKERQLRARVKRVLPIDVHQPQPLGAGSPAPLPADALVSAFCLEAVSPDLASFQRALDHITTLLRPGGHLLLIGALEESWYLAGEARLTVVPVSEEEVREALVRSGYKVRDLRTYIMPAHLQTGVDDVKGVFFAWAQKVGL
# Sequence of Pyruvate kinase PKM (Homo sapiens) (P14618 whole entry, looked up): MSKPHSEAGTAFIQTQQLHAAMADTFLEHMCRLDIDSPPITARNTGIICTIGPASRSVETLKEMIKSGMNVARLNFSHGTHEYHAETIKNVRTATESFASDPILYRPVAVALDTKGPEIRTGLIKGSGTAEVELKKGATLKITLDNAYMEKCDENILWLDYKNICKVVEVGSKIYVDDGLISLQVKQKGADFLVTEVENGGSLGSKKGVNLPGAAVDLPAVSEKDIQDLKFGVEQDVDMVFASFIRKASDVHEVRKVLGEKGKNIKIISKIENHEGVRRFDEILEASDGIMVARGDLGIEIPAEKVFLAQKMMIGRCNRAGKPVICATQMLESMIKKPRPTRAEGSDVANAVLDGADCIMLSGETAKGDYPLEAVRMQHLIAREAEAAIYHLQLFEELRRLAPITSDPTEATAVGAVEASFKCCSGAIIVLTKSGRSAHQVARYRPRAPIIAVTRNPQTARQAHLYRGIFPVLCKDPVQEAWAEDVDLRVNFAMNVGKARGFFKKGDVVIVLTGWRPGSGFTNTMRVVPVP
# Sequence of Cytochrome P450 2C19 (Homo sapiens) (P33261 whole entry, looked up): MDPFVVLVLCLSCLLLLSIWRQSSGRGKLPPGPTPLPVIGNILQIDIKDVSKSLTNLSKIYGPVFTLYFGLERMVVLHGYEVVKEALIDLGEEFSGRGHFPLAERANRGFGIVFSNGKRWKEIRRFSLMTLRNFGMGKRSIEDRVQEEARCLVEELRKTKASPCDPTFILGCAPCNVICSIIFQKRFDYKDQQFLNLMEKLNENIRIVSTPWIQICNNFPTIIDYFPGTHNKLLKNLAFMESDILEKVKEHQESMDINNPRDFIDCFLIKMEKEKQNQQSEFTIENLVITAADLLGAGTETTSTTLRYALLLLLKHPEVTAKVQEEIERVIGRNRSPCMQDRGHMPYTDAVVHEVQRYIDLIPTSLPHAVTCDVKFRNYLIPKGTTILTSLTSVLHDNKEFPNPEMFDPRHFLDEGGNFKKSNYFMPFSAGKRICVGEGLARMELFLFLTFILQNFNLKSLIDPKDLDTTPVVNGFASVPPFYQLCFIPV
# Sequence of Cytochrome P450 2D6 (Homo sapiens) (P10635 whole entry, looked up): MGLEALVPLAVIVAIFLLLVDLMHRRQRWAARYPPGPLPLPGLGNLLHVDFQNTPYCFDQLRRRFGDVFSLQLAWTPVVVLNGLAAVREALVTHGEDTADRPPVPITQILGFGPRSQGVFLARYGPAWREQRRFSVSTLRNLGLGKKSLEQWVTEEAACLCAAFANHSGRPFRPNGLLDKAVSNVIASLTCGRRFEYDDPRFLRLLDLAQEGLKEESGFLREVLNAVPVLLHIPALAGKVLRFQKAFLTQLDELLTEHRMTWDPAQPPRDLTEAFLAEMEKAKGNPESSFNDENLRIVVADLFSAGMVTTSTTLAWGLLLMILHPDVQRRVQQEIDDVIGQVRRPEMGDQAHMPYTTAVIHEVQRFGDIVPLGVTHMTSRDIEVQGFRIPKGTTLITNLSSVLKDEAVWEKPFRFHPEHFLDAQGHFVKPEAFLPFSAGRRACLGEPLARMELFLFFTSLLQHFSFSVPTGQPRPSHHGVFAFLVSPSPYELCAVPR
smiles,measurement,setting,value
COc1cc2c(NC3CCN(C4CCCCC4)CC3)nc(N3CCCN(C(C)C)CC3)nc2cc1OCCCN1CCCCC1,activity,[1],-2.63%
same,activity,[2],-10.6%
same,activity,[3],-1.48%
N=C1Sc2ccccc2C2=NCCCN12,Potency,[4],inactive
same,Potency,[5],inactive
same,Potency,[6],7.94 µM (active)
CN1C(=O)CCC1c1cccnc1 (centres undefined),outcome,[7],inactive
same,outcome,[8],inactive
NCCC(=O)NCCc1cnc[nH]1,Potency,[9],inactive
